According to PubChem BioAssay (NCATS):
Records with an inconclusive call do not appear. Values without a mark were called inactive. The source made the active and inactive calls. Calls come from the whole dose curve; as a rule, active = well fitted cell-killing curve with a large enough effect; inconclusive = small, poorly fitted or top-dose-only effect, or effect the other way; inactive = no such curve, though single readings can be large or run the other way.

test: Quantitative High-Throughput drug screen in 47 multiple myeloma cell lines against the NCATS MIPE library collection: ARD_JJKsccE7 cell viability assay (AID 1918929); details: ARD myeloma cell line viability, CellTiter-Glo, 48 h; series mostly up to 45.8 µM; viability: at the top concentration
Source text: PI: Beverly A. Mock Ph.D.
Laboratory of Cancer Biology and Genetics,
Center for Cancer Research, National Cancer Institute,
National Institute of Health, Bethesda, Maryland
Drug resistance and disease progression are common in multiple myeloma (MM) patients, underscoring the need for new therapeutic combinations. […] We hypothesized that effective combinations would reduce MYC expression and enhance p16 activity. […] These preclinical data identify potentially useful drug combinations for evaluation in drug-resistant MM and reveal potential mechanisms of combined drug sensitivity.
Described herein is the primary MIPE qHTS used to cherrypick compounds. Validated compounds were then further tested for potential synergistic activiy.
[1] Peat TJ, Gaikwad SM, Dubois W, Gyabaah-Kessie N, Zhang S, Gorjifard S, Phyo Z, Andres M, Hughitt VK, Simpson RM, Miller MA, Girvin AT, Taylor A, Williams D, D'Antonio N, Zhang Y, Rajagopalan A, Flietner E, Wilson K, Zhang X, Shinn P, Klumpp-Thomas C, McKnight C, Itkin Z, Chen L, Kazandijian D, Zhang J, Michalowski AM, Simmons JK, Keats J, Thomas CJ, Mock BA. Drug combinations identified by high-throughput screening promote cell cycle transition and upregulate Smad pathways in myeloma. Cancer Lett. 2023 Aug 1;568:216284. doi: 10.1016/j.canlet.2023.216284. Epub 2023 Jun 24. PMID: 37356470; PMCID: PMC10408729.
SEQUENCE No. (e.g., 1, 2, 3, etc.); […] (e.g., Cells, Incubation, Reagent, etc.); VALUE and DESCRIPTION.
1; Cells; 5 uL; white, solid bottom 1536-well Greiner assay plate.
2; Compounds; 23 nL; Kalypsis pin tool (Wako USA) equipped with a 1536-well pin head to transfer to the assay plates.
3; Incubation; 48 hours; 37C incubation.
4; Reagent;5uL; CellTiter Glo (Promega).
5; Detector; 425V; Luminescence; Viewlux PerkinElmer.
NOTES (numbers refer to Sequence numbers above)
1. The cell-based screening methods employed in this study were like those previously published. Briefly, the corresponding myeloma cell lines were screened in 1,536-well plates with 500 cells, 5-uL per well for inhibition of cell viability (assessed by measuring ATP levels with CellTiterGlo).
2. NCATS MIPE 4.0 library of approved and investigational drugs were added using the Kalypsis pin tool. Wells treated with DMSO only for 100% viability and media only wells for 0% viability were used as controls.
3. The assay plates were covered and incubated for 48 hours in a 37C, 5% CO2 incubator with controlled humidity.
4. After 48 hours, CellTilter-GloTM luminescent substrate mix (Promega) reagent was added to the assay plate and plates we incubated for 5 min at room temperature.
5. Signal was measured as median relative luminescence units on a ViewLux (PerkinElmer) multiplate reader.
[1] Heske CM, Davis MI, Baumgart JT, Wilson K, Gormally MV, Chen L, Zhang X, Ceribelli M, Duveau DY, Guha R, Ferrer M, Arnaldez FI, Ji J, Tran HL, Zhang Y, Mendoza A, Helman LJ, Thomas CJ. Matrix Screen Identifies Synergistic Combination of PARP Inhibitors and Nicotinamide Phosphoribosyltransferase (NAMPT) Inhibitors in Ewing Sarcoma. Clin Cancer Res. 2017 Dec 1;23(23):7301-7311. doi: 10.1158/1078-0432.CCR-17-1121. Epub 2017 Sep 12. PMID: 28899971; PMCID: PMC6636827.
Potency is the fitted concentration of half-maximal effect.

SMILES | Potency | viability
CNC1CCC(N(Cc2cccc(-c3ccncc3)c2)C(=O)c2sc3c(F)ccc(F)c3c2Cl)CC1 (stereo not given) | 29.6 µM (active) | 
O=c1c(-c2ccc(O)cc2)coc2cc(O)ccc12 |  | 111%
N#Cc1ccc(NC(=O)Nc2ccccc2Br)c2n[nH]nc12 | 10.5 µM (active) | 
CC(C)(C)c1cc(C(=O)O)c(NC(=O)Nc2ccc3[nH]ncc3c2)s1 |  | 91.3%
CC[C@]1(O)C[C@@H]2CN(CCc3c([nH]c4ccccc34)[C@@](C(=O)OC)(c3cc4c(cc3OC)N(C=O)[C@@H]3C45CCN4CC=C[C@](CC)([C@H]45)[C@@H](OC(C)=O)[C@]3(O)C(=O)OC)C2)C1 (stereo not given in full) |  | 102%
CC(C)(Cc1ccc2ccccc2c1)NC[C@@H](O)COc1cccc(Cl)c1C#N |  | 132%
O=C(O)c1c(Cl)c(Cl)c(Cl)c(Cl)c1-c1c2cc(I)c(=O)c(I)c-2oc2c(I)c(O)c(I)cc12 | 8.33 µM (active) | 
CO[C@@H](C(=O)N1Cc2[nH]nc(NC(=O)c3ccc(N4CCN(C)CC4)cc3)c2C1)c1ccccc1 | 26.4 µM (active) | 
COc1ccc(-c2nc(N3CCOCC3)c3sc(CN(C)c4ncc(C(=O)NO)cn4)cc3n2)cn1 | 0.001 µM (active) | 
O=C(O)c1cc(O)c2c(c1)C(=O)c1cccc(O)c1C2=O |  | 84.9% [at 92.2 µM]
O=C(Nc1c(Cl)cncc1Cl)c1ccc(OC(F)F)c(OCC2CC2)c1 |  | 110%
Nc1ncnc2c1ncn2[C@@H]1O[C@H](CO)C[C@@H]1O |  | 101%
O=C1NC(=O)C(=Cc2ccc3c(c2)OC(F)(F)O3)S1 | 16.6 µM (active) | 
O=C(O)C(O)Cc1ccc(O)c(O)c1 (stereo not given) |  | 133%
CC(=Cc1ccccc1)C=C1SC(=S)N(CC(=O)O)C1=O |  | 158%
Clc1ccc(CCC(Cn2ccnc2)Sc2c(Cl)cccc2Cl)cc1 (stereo not given) | 13.2 µM (active) | 
O=c1cc(CN2CCOCC2)occ1OCCCCCSc1ccnc2cc(C(F)(F)F)ccc12 | 20.9 µM (active) | 
O=C(CCCCCCC(=O)Nc1ccccc1)NO | 1.18 µM (active) | 
COc1cc2ncnc(Nc3ccc(F)c(Cl)c3)c2cc1OCCCN1CCOCC1 | 12.1 µM (active) | 
Oc1ccc(C2=Cc3ccc(O)cc3OC2)cc1 | 1.66 µM (active) | 

SMILES | Potency | viability
O=C(NCc1ccncc1)C12C[C@H]3C[C@@H](C1)CC(c1ccc(Cl)cc1)(C3)C2 | 18.7 µM (active) | 
CCOc1ccc(Nc2nc(-c3c(C)nc4ccccn34)cs2)cc1 | 0.001 µM (active) | 
CS(=O)c1ccc(-c2nc(-c3ccc(F)cc3)c(-c3ccncc3)[nH]2)cc1 (stereo not given) | 42.9 µM (active) | 
CN[C@@H](C)C(=O)N[C@H]1CN(C(=O)CC(C)C)CC[C@H]2CC[C@@H](C(=O)NC(c3ccccc3)c3ccccc3)N2C1=O | 7.43 µM (active) | 
COc1ccc(-c2oc3c(CC=C(C)C)c(OC4O[C@H](CO)[C@@H](O)[C@H](O)[C@@H]4O)cc(O)c3c(=O)c2OC2O[C@@H](C)[C@H](O)[C@@H](O)[C@@H]2O)cc1 (stereo not given in full) | 9.35 µM (active) | 
CC(=O)Nc1ccc([C@H](C)C(=O)Nc2ncc(C(C)C)s2)cc1 | 1.18 µM (active) | 
CC(C)OC(=O)CCCC=CC[C@@H]1[C@H](C=C[C@@H](O)COc2cccc(C(F)(F)F)c2)[C@H](O)C[C@@H]1O |  | 138%
O=c1c(O)c(-c2ccc(O)cc2)oc2cc(O)cc(O)c12 | 13.2 µM (active) | 
CCCCCNC(=O)N1CCC(CN(Cc2ccc(Cl)cc2)Cc2ccc([N+](=O)[O-])s2)C1 (stereo not given) | 20.9 µM (active) | 
COc1ccc2c(Oc3ccc(NC(=O)c4c(C)n(CC(C)(C)O)n(-c5ccccc5)c4=O)cc3F)ccnc2c1 | 20.9 µM (active) | 
CCn1cc(C(=O)O)c(=O)c2ccc(C)nc21 |  | 101%
NC1CCC(Nc2nc(Nc3ccc(C(=O)N4CCCCC4)cc3)c3ncn(-c4cccc(F)c4)c3n2)CC1 (stereo not given) |  | 110%
O=C(CCN1CCN(C(=O)OCc2cc(Cl)cc(Cl)c2)CC1)c1ccc2[nH]c(=O)oc2c1 | 0.0166 µM (active) | 
C[C@H](NC(=O)c1sccc1OCc1ccc(Cl)cc1)c1ccccc1 |  | 102%
COc1cc(N2CCC(N3CCN(C)CC3)CC2)ccc1Nc1ncnc(Nc2ccccc2S(=O)(=O)C(C)C)n1 |  | 154%
CCS(=O)(=O)N1CC(CC#N)(n2cc(-c3ncnc4[nH]ccc34)cn2)C1 |  | 163%
COCCOC(=O)C1=C(C)NC2=C(C(=O)CC(c3ccccc3OC)C2)C1c1cccc(O)c1 (stereo not given) | 1.66 µM (active) | 
CC1(C)S[C@H]2[C@H](NC(=O)[C@@H](N)c3ccc(O)cc3)C(=O)N2[C@@H]1C(=O)O | 4.69 µM (active) | 
O=C(O)[C@H]1O[C@H](Oc2cc3oc(-c4ccccc4)cc(=O)c3c(O)c2O)[C@H](O)[C@@H](O)[C@H]1O |  | 174%
C[C@]12CC[C@@H]3c4ccc(O)cc4C[C@@H](CCCCCCCCCS(=O)CCCC(F)(F)C(F)(F)F)[C@H]3[C@H]1CC[C@H]2O (stereo not given in full) |  | 112%
